The values that follow come from the supplement of paper PMC9399229.

Values joined by “and” are separate entries in the source; they are usually repeats but may differ in a detail not shown here. Equal entries are not always repeated. Structures can show the parent of a compound that is named as a salt. Whole data set: some 1,900 compounds, median “relative cell viability (CellTiter-Glo), compound plus cabozantinib, relative to the cabozantinib arm (arm median 1.05; reference not stated)” near 1.1, cut for the lowest 2% near 0.15. The sample holds the lowest values, similar compounds and a random draw of the others, so the mix is not that of the screen.

The assay relates to Hep3B. Put plainly: relative cell viability (CellTiter-Glo), compound plus cabozantinib, relative to the cabozantinib arm (arm median 1.05; reference not stated) (fraction); higher = more viable cells (less growth inhibition). To be noted: cabozantinib 2 µM; 4 days.
`O=C(NC[C@H](O)CN1CCc2ccccc2C1)c1cc(NC2COC2)ncn1`: the relative cell viability was determined as 1.13.

`OC[C@H]1OC(O)[C@H](O)[C@@H](O)[C@@H]1O` (stereo partly drawn) [Dextrose]: the relative cell viability came to 1.01.

For `CC(C)CC(=O)Nc1n[nH]c2c1CN(C(=O)C1CCN(C)CC1)C2(C)C`, the relative cell viability turned out to be 0.431.

On to `Cc1nc(Nc2n[nH]c3c2CN(C(=O)N[C@H](CN(C)C)c2ccccc2)C3(C)C)c2sccc2n1`, for which the relative cell viability turned out to be 0.149.

With `CC1CC(OC(=O)C(O)c2ccccc2)CC(C)(C)C1` (stereo not drawn) [Cyclandelate], the relative cell viability was found to be 1.07.

As to `O=C(NC1CCNCC1)c1n[nH]cc1NC(=O)c1c(Cl)cccc1Cl`, the relative cell viability was 0.158 and 0.144.

Consider `O=C(NC1CCOCC1)c1ccc(-c2cc(-c3c[nH]nc3-c3ccccn3)ccn2)cc1`, for which the relative cell viability worked out at 1.12.

Regarding `NC(=O)Nc1cc(-c2cccc(F)c2)sc1C(=O)N[C@H]1CCCNC1`, the relative cell viability came to 0.162.

For `C#C[C@]1(OC(C)=O)CC[C@H]2[C@@H]3CCC4=C[C@@H](OC(C)=O)CC[C@@H]4[C@H]3CC[C@@]21C` [Ethynodiol diacetate], the relative cell viability is 1.12.

As for `N#Cc1c(Oc2ccc(F)c(NC(=O)Cc3cccc(C(F)(F)F)c3)c2)ccc2nc(NC(=O)C3CC3)sc12`, the relative cell viability is 0.227.

`CCNC(=O)c1noc(-c2cc(Cl)c(O)cc2O)c1-c1ccc(OC)cc1`: the relative cell viability came out at 0.183.

On to `CN(C)Cc1ccc(S(=O)(=O)n2ccc(/C=C/C(=O)NO)c2)cc1` [Resminostat], for which the relative cell viability came out at 0.59.

With `CCCCc1nc2cc(/C=C/C(=O)NO)ccc2n1CCN(CC)CC` [Pracinostat (SB939)], the relative cell viability worked out at 0.147.

`COc1ccc(C(=O)CC(=O)c2ccc(C(C)(C)C)cc2)cc1` [Avobenzone]: the relative cell viability came out at 1.1.

`Cc1cc(C(=O)NOCCO)c(Nc2ccc(I)cc2F)n(C)c1=O`: the relative cell viability turned out to be 0.141.

In the case of `O=C(NOCC(O)CO)c1cc(Br)c(F)c(F)c1Nc1ccc(I)cc1F` (stereo not drawn), the relative cell viability came to 0.87.

Consider `O=C(NOC[C@H](O)CO)c1ccc(F)c(F)c1Nc1ccc(I)cc1F`, for which the relative cell viability came to 0.183.

For `Cn1cnc2c(F)c(Nc3ccc(Br)cc3F)c(C(=O)NOCCO)cc21`, the relative cell viability turned out to be 0.634.

As for `O=C(NC[C@H](O)CO)c1ccncc1Nc1ccc(I)cc1F`, the relative cell viability came out at 0.201.

Regarding `O=C(NOCCO)c1ccc2cncn2c1Nc1ccc(I)cc1F`, the relative cell viability came out at 0.133.

Consider `Cc1nc2c([nH]1)-c1ccccc1N(C(=O)c1ccc(NC(=O)c3ccccc3-c3ccccc3)cc1)CC2` [Conivaptan HCl], for which the relative cell viability amounted to 0.972.

For `CNC(=O)c1ccccc1Sc1ccc2c(/C=C/c3ccccn3)n[nH]c2c1` [Axitinib], the relative cell viability turned out to be 0.715.

As to `COCC[n+]1c2c(n(Cc3cnccn3)c1C)C(=O)c1ccccc1C2=O` [YM155 (Sepantronium Bromide)], the relative cell viability amounted to 0.129.

For the compound `O=C(c1cncc(Br)c1)N1CCC(N2CCCC2)CC1`, the relative cell viability came to 1.16.

Take `COc1cc2c(cc1O)CC[C@@H]1[C@@H]2CC[C@]2(C)[C@@H](O)CC[C@@H]12` [2-Methoxyestradiol (2-MeOE2)]: the relative cell viability came to 1.06.

Turning to `CCCCCCCCCCCCCCCCO` [1-Hexadecanol], the relative cell viability came to 1.14.

For `C[C@@H](Nc1cc(F)cc(F)c1)c1cc(C(=O)N(C)C)cc2c(=O)cc(N3CCOCC3)oc12`, the relative cell viability is 0.998.

`COc1ccc(Cn2ccc3ccc(C(=O)NO)cc32)cc1`: the relative cell viability turned out to be 0.91.

Regarding `CCN(CC)Cc1ccc2cc(COC(=O)Nc3ccc(C(=O)NO)cc3)ccc2c1` [Givinostat (ITF2357)], the relative cell viability came out at 0.109.

For `CCN(CC)CCNC(=O)c1ccc(N)cc1` [Procainamide HCl], the relative cell viability was found to be 0.947.

As to `COc1cc(NC(=O)c2ccccn2)ccc1Cl`, the relative cell viability turned out to be 1.05.

In the case of `CN(C)C(=S)NN=C(c1ccccn1)c1ccccn1`, the relative cell viability was determined as 0.15.

Consider `CCOC(=O)[C@H](CCc1ccccc1)N[C@@H](C)C(=O)N1CCC[C@H]1C(=O)O` [Enalapril Maleate], for which the relative cell viability was determined as 1.15.

In the case of `CC#CC(=O)N1CC[C@@H](n2c(=O)n(-c3ccc(Oc4ccccc4)cc3)c3c(N)ncnc32)C1`, the relative cell viability is 1.07.

As for `COC(=O)CC[C@H](NC(=O)[C@H](CC(=O)OC)NC(=O)OCc1ccccc1)C(=O)N[C@H](C(=O)N[C@@H](CC(=O)OC)C(=O)CF)C(C)C`, the relative cell viability came out at 1.09.

Turning to `CCCCC(=O)N(Cc1ccc(-c2ccccc2-c2nnn[nH]2)cc1)[C@H](C(=O)O)C(C)C` [Valsartan], the relative cell viability turned out to be 1.2.

For the compound `COc1ccc(-c2nc(N3CCOCC3)c3sc(CN(C)c4ncc(C(=O)NO)cn4)cc3n2)cn1`, the relative cell viability is 0.181.

With `Cn1cnc2c(F)c(Nc3ccc(Br)cc3Cl)c(C(=O)NOCCO)cc21` [Selumetinib (AZD6244)], the relative cell viability was determined as 0.616.

On to `COc1cc(N2CCC(N3CCN(C)CC3)CC2)ccc1Nc1ncnc(Nc2ccccc2S(=O)(=O)C(C)C)n1`, for which the relative cell viability was determined as 1.09.

In the case of `Cc1cc(Nc2ncc(Cl)c(Nc3ccccc3S(=O)(=O)C(C)C)n2)c(OC(C)C)cc1C1CCNCC1`, the relative cell viability came out at 0.122.

As for `NC(=S)N/N=C/c1ncccc1N` [Triapine], the relative cell viability is 1.02.

As to `CC(=O)Nc1nc2c(Oc3cc(-c4ccc(C(F)(F)F)cc4)ncn3)cccc2s1`, the relative cell viability came to 1.04.

Regarding `CN[C@H]1CN(c2ccc3c(=O)c(C(=O)O)cn(-c4nccs4)c3n2)C[C@@H]1OC` [Voreloxin (SNS-595)], the relative cell viability was found to be 0.968.

Consider `CC/C(=C(\c1ccc(O)cc1)c1ccc(OCCNC)cc1)c1ccccc1` [Endoxifen HCl], for which the relative cell viability came out at 1.15.

Regarding `Oc1cc(O)c(Cl)cn1` [Gimeracil], the relative cell viability came out at 1.

`CNC(CC(=O)O)C(=O)O` [NMDA (N-Methyl-D-aspartic acid)]: the relative cell viability was 1.15.

For the compound `CO[C@H]1/C=C/O[C@@]2(C)Oc3c(C)c(O)c4c(O)c(c5c(nc6cc(C)ccn65)c4c3C2=O)NC(=O)/C(C)=C\C=C\[C@H](C)[C@H](O)[C@@H](C)[C@@H](O)[C@@H](C)[C@H](OC(C)=O)[C@@H]1C` [Rifaximin], the relative cell viability came out at 0.91.

As for `C=CCc1cc(OC)c(O)c(C(=O)NCCO)c1` [Alibendol], the relative cell viability came out at 0.982.

`CC1(C)CC[C@]2(C(=O)O)CC[C@]3(C)C(=CC[C@@H]4[C@@]5(C)CC[C@H](O)C(C)(C)[C@@H]5CC[C@]43C)[C@@H]2C1` [Oleanolic Acid]: the relative cell viability came to 1.14.

With `C=C1C(=O)[C@]23[C@H](O)[C@H]1CC[C@H]2[C@@]12CO[C@]3(O)[C@@H](O)[C@@H]1C(C)(C)CC[C@@H]2O` [Oridonin], the relative cell viability worked out at 1.11.

`Cc1csc(-c2nnc(Nc3ccc(Oc4ncccc4-c4ccnc(N)n4)cc3)c3ccccc23)c1`: the relative cell viability was found to be 1.

On to `CCCNC(=O)Nc1ccc(Oc2ncnc3cc(OC)c(OC)cc23)cc1Cl`, for which the relative cell viability came out at 1.14.

As to `CCOc1cc2ncc(C#N)c(Nc3ccc(F)c(Cl)c3)c2cc1NC(=O)/C=C/CN(C)C` [Pelitinib (EKB-569)], the relative cell viability was determined as 0.9.

With `CC(=O)C1=C(O)C=C2Oc3c(C(C)=O)c(O)c(C)c(O)c3C2(C)C1=O` (single isomer, unassigned; (+)) [(+)-Usniacin], the relative cell viability worked out at 1.11.

Turning to `C[C@H]1Oc2cc(cnc2N)-c2c(nn(C)c2C#N)CN(C)C(=O)c2ccc(F)cc21`, the relative cell viability stood at 1.14.

Regarding `C[C@@H](O)[C@H]1C(=O)N2C(C(=O)O)=C(S[C@@H]3CN[C@H](C(=O)N(C)C)C3)[C@H](C)[C@H]12` [Meropenem], the relative cell viability turned out to be 1.17.

In the case of `CC[C@@]1(O)C(=O)OCc2c1cc1n(c2=O)Cc2cc3c(CN(C)C)c(O)ccc3nc2-1` [Topotecan HCl], the relative cell viability was 0.556.

In the case of `CCc1c2c(nc3ccc(O)cc13)-c1cc3c(c(=O)n1C2)COC(=O)[C@]3(O)CC`, the relative cell viability was found to be 0.176.

In the case of `CC[C@@]1(O)C(=O)OCc2c1cc1n(c2=O)Cc2cc3cc(O)ccc3nc2-1` [(S)-10-Hydroxycamptothecin], the relative cell viability is 0.137.

In the case of `CC(C)(C(=O)NCC(F)(F)C(F)(F)F)C(=O)N[C@@H]1C(=O)Nc2ccccc2-c2ccccc21`, the relative cell viability was found to be 1.04.

With `C[C@]12C=CC(=O)N[C@@H]1CC[C@@H]1[C@@H]2CC[C@]2(C)[C@@H](C(=O)Nc3cc(C(F)(F)F)ccc3C(F)(F)F)CC[C@@H]12` [Dutasteride], the relative cell viability was 1.12.

Consider `O=C(COc1ccc(C(=O)c2ccccc2)cc1)NC1CCN(Cc2ccccc2)CC1` [AdipoRon], for which the relative cell viability came to 1.06.

With `Cc1[nH]nc2ccc(-c3cncc(OC[C@@H](N)Cc4ccccc4)c3)cc12`, the relative cell viability was determined as 0.11.

Take `O=C(O)Cc1cc(I)c(Oc2ccc(O)c(I)c2)c(I)c1` [Tiratricol]: the relative cell viability is 0.888.

Take `CSc1nc2cc(Cl)c(Oc3cccc(Cl)c3Cl)cc2[nH]1` [Triclabendazole]: the relative cell viability was 1.14.

For `O=C(/C=C\n1cnc(-c2cc(C(F)(F)F)cc(C(F)(F)F)c2)n1)N1CC(F)(F)C1`, the relative cell viability stood at 0.32.

As for `CC12CC3CC(C)(C1)CC(N)(C3)C2` [Memantine HCl], the relative cell viability is 1.1.

On to `O=C(C=Cc1ccccc1)NC(NC(=S)Nc1ccc(Cl)cc1)C(Cl)(Cl)Cl` (stereo not drawn), for which the relative cell viability was found to be 1.14.

As to `Cn1cc(/C=C/C(=O)c2cccc(F)c2)cc1/C=C/C(=O)NO`, the relative cell viability was 1.19.

As for `O=C(/C=C/c1cccc(S(=O)(=O)Nc2ccccc2)c1)NO` [Belinostat (PXD101)], the relative cell viability is 0.149.

For the compound `COC(=O)N[C@H](C(=O)N[C@@H](Cc1ccccc1)[C@@H](O)CN(Cc1ccc(-c2ccccn2)cc1)NC(=O)[C@@H](NC(=O)OC)C(C)(C)C)C(C)(C)C` [Atazanavir Sulfate], the relative cell viability turned out to be 0.969.

Consider `Fc1cc(-c2cccc3ncc(-c4cnn(C5CCNCC5)c4)nc23)cc(F)c1CN1CCOCC1`, for which the relative cell viability was found to be 1.11.

For the compound `CCOC(=O)C1=C(C)NC(C)=C(C(=O)OC)C1c1cccc(Cl)c1Cl` (stereo not drawn) [Felodipine], the relative cell viability came out at 1.11.

In the case of `CN1CCN2c3ncccc3Cc3ccccc3C2C1` (stereo not drawn) [Mirtazapine], the relative cell viability is 1.01.

In the case of `O=C(O[C@H]1CN2CCC1CC2)N1CCc2ccccc2[C@@H]1c1ccccc1` [Solifenacin succinate], the relative cell viability came out at 1.11.

As to `O=C1NC(=O)[C@@H](c2cn3c4c(cccc24)CCC3)[C@@H]1c1c[nH]c2ccccc12` [Tivantinib (ARQ 197)], the relative cell viability was 0.835.

For the compound `CC(C)n1c(/C=C/C(O)CC(O)CC(=O)O)c(-c2ccc(F)cc2)c2ccccc21` (stereo not drawn) [Fluvastatin Sodium], the relative cell viability turned out to be 1.14.

For `CC[C@H]1[C@@H](O)[C@@H]2[C@H](CC[C@]3(C)[C@@H]([C@H](C)CCC(=O)O)CC[C@@H]23)[C@@]2(C)CC[C@@H](O)C[C@@H]12` [Obeticholic Acid], the relative cell viability was found to be 1.12.
